# An excerpt weighted towards active compounds, which were near 19% of everything screened.
# TDP1 cell noCPT = qHTS for Inhibitors of human tyrosyl-DNA phosphodiesterase 1 (TDP1): qHTS in cells in absence of CPT. DT40 Tdp1-/- hTDP1 cells, no CPT, ATP luminescence, 48 h. Potency, µM (doses to about 46.2 µM), most hits filed as inhibitors. 15% of 420,000 active. AID 686978, 2013; further: nearly all actives have a fitted effect of over 55% in size
#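 Chicken DT40 Tdp1-/- cells complemented with human TDP1, screened without camptothecin (DMSO vehicle only), 400 cells/well. Compounds pin-transferred, cells incubated at 37 °C for at least 48 hr. Growth read as ATP-dependent luminescence (CellTiter-Glo, 30 min at RT).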
# DT40 TDP1 CPT = DT40-hTDP1 cell growth loss with CPT; chicken DT40 Tdp1-/-;hTDP1 cells + 20 nM CPT, ATP luminescence, 48 h; Potency, µM (highest dose often 46.2 µM), hits mostly inhibitors; 12% of 420,000 active; AID 686979; further: nearly all actives have a fitted effect of over 55% in size
#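 Chicken DT40 Tdp1-/- cells stably complemented with human TDP1 were seeded at 400 cells/well in medium containing 20 nM camptothecin, exposed to pin-transferred compounds, and grown at 37 °C for at least 48 hr. Viability was read as ATP luminescence.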
# HT1080NT lethal = kills 2HG-producing HT-1080-NT fibrosarcoma cells; HT-1080-NT fibrosarcoma viability, CellTiter-Glo ATP luminescence, 48 h; Potency, µM (doses to about 46.1 µM), hits mostly cytotoxic; 1.6% of 360,000 active;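 further: NT is the 2HG producing partner of a matched IDH1 knockdown line; nearly all actives have a fitted effect of over 55% in size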
#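 Fibrosarcoma NT cells, 750 per well in 5% FBS RPMI, were exposed to compound for 48 hours. Viability: CellTiter-Glo luminescence.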
# uPA surface inh = blocks generation of uPA at the cell surface | 0.31% of 330,000 active | Potency, µM (series often up to 38.3 µM), actives largely listed as inhibitors | cell surface uPA generation assay, qHTS; active means well fitted inhibition curve with a large enough effect; inconclusive means small, poorly fitted or top-dose-only effect; inactive means no such curve, though single readings can be large or run the other way; tested in mouse RAW 264.7 cells; further: nearly all actives have a fitted effect of over 55% in size
# IL-1B inflam inh = inhibitors of inflammasome signaling (IL-1 beta secretion). THP-1 LPS/ATP IL-1B secretion, AlphaLISA, 16 h; active compounds read low. activity change, % at 57.5 µM. 4.7% of 360,000 active; in the data active means activity change below about -50%; inconclusive means mostly about -30% to -49%
#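 THP-1 cells pretreated 1 hr with compounds (up to 57.5 uM final), then stimulated with LPS (250 ng/mL final) plus ATP (1.25 mM final); secreted IL-1B measured by AlphaLISA after 16 hr, decreased signal indicating inhibition.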
# HT1080 IDH1KD tx = toxicity to HT-1080 IDH1 knockdown cells (counter line); Potency, µM (doses to about 46.1 µM), usual class: cytotoxic; HT-1080 IDH1 knockdown viability, ATP luminescence, 48 h; AID 686971; 2% of 360,000 active
#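 Using the IDH1-knockdown HT-1080 line run in the same batch and compound series as the NT line, viability after 48 h at 37 °C was determined by CellTiter-Glo luminescence and expressed as % activity.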
# A number is an active result; – = inactive; ? = inconclusive; · = not tested or not shown; [ ] = another dose, or the depositor's remark. Unless noted, the call rests on the fitted dose curve; in most records, active means well fitted curve in the direction sought with a large enough effect; inconclusive means small, poorly fitted or top-dose-only effect, or another doubt; inactive means no such curve, though single readings can be large; an effect the other way counts as inactive or inconclusive.
SMILES,TDP1 cell noCPT,DT40 TDP1 CPT,HT1080NT lethal,uPA surface inh,IL-1B inflam inh,HT1080 IDH1KD tx
Clc1ccc(CN=C(Nc2ccccc2)NC2CCCCC2)cc1,23µM,18µM,21µM,–,·,16µM
O=[N+]([O-])c1cc(-c2nc(-c3ccccc3)no2)ccc1NCc1cccnc1,5.8µM,11.6µM,·,·,·,·
O=C(Nc1cccc(S(=O)(=O)NC2=NCCC2)c1)c1cc(-c2ccco2)nc2ccccc12,–,–,–,–,–,–
CCOc1ccc(CCNC(=O)c2ccc(-n3c(C)cc4c3CCC(C)C4)cc2)cc1OCC (configuration not stated),15µM,15µM,·,·,·,·
O=c1[nH]c(=S)[nH]c2c1C(c1ccc(Cl)cc1)OC(C1CCCCC1)C2 (configuration not stated),?,?,?,·,–,?
Cn1cnnc1Sc1ccc(C(=O)NCCC23CC4CC(CC(C4)C2)C3)cc1[N+](=O)[O-],?,10µM,?,–,–,?
O=C(NC(=O)c1ccccc1F)Nc1nc(-c2cccs2)cc(C(F)(F)F)n1,?,23µM,–,?,–,–
FC(F)(F)c1cccc(N2CCN(c3ncnc4c3nc3n4CCCC3)CC2)c1,9.2µM,9.2µM,·,·,·,·
O=C(NCC(c1ccco1)N1CCCC1)c1ccc(Cl)c(S(=O)(=O)N2CCc3ccccc32)c1 (configuration not stated),7.31µM,8.2µM,–,–,-54.9,?
O=C(N/N=C1\SCC(=O)N1CCc1ccccc1)c1cccs1,–,–,–,–,–,–
CC(C)c1ccccc1OCCCCCNCCO,?,?,?,–,-54,–[9.24 µM]
O=C(Nc1cccc(S(=O)(=O)N2CCCCC2)c1)c1c2c(nc3ccccc13)CCN(Cc1ccccc1)C2,18.4µM,20.6µM,–,–,–,–
CCC(=O)Nc1nc2cc(OC)ccc2s1,18.4µM,?,–,–,–,–
CCCNC(=O)c1cc(C2CCCN(C(=O)c3ccccc3)C2)on1 (configuration not stated),–,–,–,·,–,–
CCOC(=O)c1cc2c(=O)n3ccccc3nc2n(Cc2ccco2)c1=NC(=O)c1cccnc1,?,?,–,–,–,–
CC1=CC(=O)C=C(C)C1=NOC(=O)c1cccc([N+](=O)[O-])c1,?,10µM,–,–,–,–
O=C(O/N=C\c1ccc(N2CCCCC2)c([N+](=O)[O-])c1)c1cccc(Cl)c1,?,–,–,–,–,–
Cc1ccc(S(=O)(=O)N(C)C)cc1NC(=O)c1cc(S(=O)(=O)N2CCCCC2)ccc1N1CCOCC1,12µM,?,–,–,–,–
O=C(Cc1nnc(NC(=O)Nc2ccccc2)s1)Nc1ccccc1,–,–,–,–,–,–
O=S(=O)(NCc1ccccc1Cl)c1ccc(-c2cnc(C3CC3)o2)cc1,2.9µM,3.7µM,·,·,·,·
Cc1ccsc1/C=C/c1ccc2ccccc2n1,?,?,–,–,–,–
Cc1cc(C(=O)N2CCCC(N3CCN(c4ccccc4C)CC3)C2)n(C)n1 (configuration not stated),?,?,–,–,–,–
Cc1ccc(-n2c(SCC(=O)NCc3ccc(F)cc3)nc3c([nH]c4ccccc43)c2=O)cc1,23.1µM,18.4µM,·,·,·,·
CC1(C)CC(=O)C(CSC(=O)c2ccccc2)C(=O)C1,13µM,13µM,–,·,–,–
CCSc1nc(O)cc(=O)[nH]1,–,–,–,–,–,–
SMILES,TDP1 cell noCPT,DT40 TDP1 CPT,HT1080NT lethal,uPA surface inh,IL-1B inflam inh,HT1080 IDH1KD tx
O=c1[nH]c(=O)n(Cc2ccccc2)c2c1C(C(F)(F)F)(C(F)(F)F)N=C(c1ccco1)N2,?,?,–,–,–,–
C1=CC2c3ccccc3NC(c3ccncc3)C2C1 (configuration not stated),?,?,–,–,-107,–
Cc1ccc(S(=O)(=O)c2nnn3c2nc(N2CCCC2)c2sccc23)cc1C,–,–,·,·,·,·
O=C1NC2c3c(Cl)sc(Cl)c3C(=O)C2O1 (configuration not stated),21µM,21µM,?,–,-103,?
COc1ccc(N(CC(=O)O)S(=O)(=O)c2ccc(C)cc2)cc1Cl,–,–,–,–,–,–
CC(=O)Nc1nc(C)c(-c2csc(Nc3cccc(C(C)=O)c3)n2)s1,5.2µM,3.3µM,?,11µM,-79,–
Cc1nc2cc(NS(=O)(=O)c3ccccc3F)ccc2s1,–,–,–,–,–,–
Cc1cccc(NC(=O)CCc2c(C)nc3nc(CNC(=O)c4cccc(F)c4)nn3c2C)c1,–,–,·,·,·,·
O=C(CSC1=NCCN1)Nc1ccccc1[N+](=O)[O-],21µM,?,–,–,-119,–
CCc1ccc(C(=O)N2CCC(c3nc(-c4ccc(S(=O)(=O)N5CCCC5)cc4)no3)CC2)cc1,21µM,?,·,·,·,·
COC(=O)c1cccc(NC(=O)CCNC(=O)c2ccco2)c1,–,–,–,–,-101,–
COCCn1c(N)c(N(Cc2ccccc2)C(=O)C(C)Oc2ccc(Br)cc2)c(=O)[nH]c1=O (configuration not stated),?,–,–,·,–,–
CN(c1ccccc1)S(=O)(=O)c1cccc(NC(=O)CSc2ncc(C(F)(F)F)cc2Cl)c1,?,–,–,–,–,–
COc1ccc(/C=N/c2c(-c3ccc(OC)cc3)nc3n2CCS3)cc1,16.4µM,?,–,–,?,–
CNc1ncncc1-c1ccccc1C,–,–,·,·,·,·
Cc1ccc(NC(=O)CCS(=O)(=O)c2ccc(Br)s2)cc1,?,–,–,·,–,–
CCCN1CCN(CCCNC(=O)c2ccc3c(c2)sc2nc(-c4ccc(OC)cc4)cn23)CC1,1.03µM,1.46µM,·,·,·,·
COCC(=O)Nc1cc(C(=O)N2CC3CC4CC(C3)CC2C4)c2c(c1)nc(-c1ccncc1)n2C,?,–[9.04 µM],·,·,·,·
Clc1cccc(Oc2cnns2)c1Cl,25.9µM,?,–,–,–,–
COc1ccc(NC(=O)CSCC(=O)Nc2ccccc2C(=O)N2CCCCC2)cc1,–,–,–,–,–,–
Cn1cccc1Cc1nnc(SCC(=O)Nc2ccc(F)cc2F)n1-c1ccc(F)cc1,?,?,–,–,–,–
CCOc1ccc(NC(=O)Cn2c(=O)oc3cc(S(=O)(=O)N4CCC(C)CC4)ccc32)cc1,8.2µM,9.2µM,·,·,·,·
COc1ccc(Oc2ncc3nc(C)c(=O)n(-c4ccc(OC)cc4)c3n2)cc1,?,–,·,·,·,·
O=C(NCC(c1cccnc1)N1CCc2ccccc21)c1ccc(F)cc1 (configuration not stated),18µM,23µM,·,·,·,·
CCc1nc(N)c(C#N)c(-c2ccncc2)c1C,–,–,–,·,–,–
CCN(/C(N)=N/c1nc(C)cc(C)n1)c1ccccc1,16µM,–,–,–,–,–
C=C1C=C(C(F)F)n2ncc(C(=O)N3CCN(c4ccccn4)CC3)c2N1,–,–,·,·,·,·

# Screens deposited in PubChem by National Center for Advancing Translational Sciences (NCATS).
